Source: PubChem BioAssay
NALP1 inh – blocks the NALP1 inflammasome reconstituted in yeast; S. cerevisiae NALP1/ASC/caspase-1 growth, X-gal OD620, 72 h; hit rate 0.61% among 280,000; AID 2071; inhibition, % at 10 µM; in the data active = inhibition mostly above about 24%, no sharp cut-off; inactive = mostly below about 32%
GRIN3A LBD mod – modulators (binders) of human NR3A ligand-binding domain | Tm shift relative to glycine control, % at 25 µM | NR3A LBD differential scanning fluorimetry, Tm shift; 0% = protein alone, 100% = glycine-bound protein | hit rate 2.5% among 340,000;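 active = melting temperature shift of at least 10% of the positive control shift, at one fixed dose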
UBC13 polyUb – blocks human UBC13 polyubiquitin chain formation. TR-FRET. inhibition, % at 20 µM. hit rate 0.47% among 330,000; in the data active = inhibition above about 45%, passing the limit was not always enough
Target sequence (P61088 whole entry, looked up): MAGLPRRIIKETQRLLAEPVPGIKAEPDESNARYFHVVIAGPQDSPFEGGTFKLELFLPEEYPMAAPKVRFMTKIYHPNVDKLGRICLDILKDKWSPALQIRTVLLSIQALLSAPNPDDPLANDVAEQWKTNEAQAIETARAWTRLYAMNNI
dFosB act – enhances mouse delta FosB homodimer DNA binding; P13346; activation, % at 25 µM; purified delta FosB, TAMRA-CDK5 oligo fluorescence polarization; percent of positive-control signal above neutral wells; hit rate 0.99% among 340,000;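 active = mean activation above about 17%, with every replicate also reaching it, limit read from the data, passing the limit was not always enough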
Target sequence (P13346 whole entry, looked up): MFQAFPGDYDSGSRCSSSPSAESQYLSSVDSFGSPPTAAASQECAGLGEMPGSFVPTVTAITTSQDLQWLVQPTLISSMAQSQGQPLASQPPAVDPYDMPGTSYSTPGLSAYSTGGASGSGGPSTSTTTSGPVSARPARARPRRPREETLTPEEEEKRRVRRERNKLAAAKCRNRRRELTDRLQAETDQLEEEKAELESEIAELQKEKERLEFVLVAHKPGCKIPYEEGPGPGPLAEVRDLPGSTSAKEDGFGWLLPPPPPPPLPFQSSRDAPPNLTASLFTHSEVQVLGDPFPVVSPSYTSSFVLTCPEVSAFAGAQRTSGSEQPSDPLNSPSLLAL
CR mimetic SO – caloric restriction mimetics inhibiting age-related superoxide in yeast | S. cerevisiae aged cells, superoxide DHE fluorescence; hits give low values | superoxide response (% of plate mean), % at 10 µM | hit rate 0.18% among 330,000;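 active = superoxide response under a set limit, about three screen SD below normal, cut at about 65% in these data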;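 note: yeast aged for seven days with compound at 30 °C before DHE staining; 100% = average MFI of all compound-treated wells on the plate with controls excluded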
The depositor's hits bear a star; / = no result shown. Hits are enriched below; roughly 4.3% of the tested compounds scored in any of these assays.

SMILES | NALP1 inh | GRIN3A LBD mod | UBC13 polyUb | dFosB act | CR mimetic SO
CCn1c(C(C)NC(=O)c2cccs2)n[nH]c1=S (stereo not given) | 27.4 | 10.0* | 9.6 | 0.5 | 96.8
Cn1c(SCC(=O)N2c3ccccc3Sc3ccc(Cl)cc32)nnc1-c1ccco1 | -82.5 | 10.5* | -0.6 | -8.7 | 127.5
COc1cc(C2/C(=C(\O)c3cc(C)ccc3C)C(=O)C(=O)N2CCN(C)C)ccc1O (stereo not given) | 13.1 | -1.5 | 5.6 | -2.7 | 98.2
O=C(/C=C/c1cc([N+](=O)[O-])ccc1OC(F)F)Nc1cccc2ccccc12 | 9.5 | 13.2* | -8.4 | -8.7 | 90.0
O=C(NC(=S)Nc1nc(-c2ccc([N+](=O)[O-])cc2)cs1)c1ccco1 | 14.7 | 20.0* | -10.9 | -10.3 | 104.5
Oc1ccc(C=NNc2nc3ccccc3s2)c(O)c1 | / | 37.6* | / | 7.3 | /
COc1ccc(CC2(CO)CCN(S(=O)(=O)c3cccc4cccnc34)CC2)cc1 | 26.9 | -0.7 | -2.8 | -24.5 | 111.0
COc1ccc(/C=N\NC(=O)c2ccccc2)cc1COc1ccccc1 | 16.5 | -2.7 | -1.4 | -6.1 | 103.1
O=C(c1cnccn1)N1CCCC(N2CCN(c3cccc(Cl)c3)CC2)C1 (stereo not given) | 1.3 | -1.2 | -4.1 | 4.0 | 91.5
COC(=O)c1c(N2C(=O)CC(Sc3ccccc3C(=O)O)C2=O)sc2c1CCCC2 (stereo not given) | -2.0 | -1.9 | 0.1 | -0.5 | 84.8
O=C(/C=C/c1ccccc1)NC1CCCc2ccccc21 (stereo not given) | 17.4 | / | -15.8 | / | 94.1
CN(C)S(=O)(=O)c1ccc(S(=O)(=O)Nc2ccc3c(c2)oc2ccccc23)cc1 | / | 21.7* | 0.3 | -0.8 | 72.9
O=C(NC(CSCc1ccccc1)C(=O)N/N=C/c1ccc(O)cc1O)c1ccc([N+](=O)[O-])cc1 (stereo not given) | 7.4 | 15.8* | -28.0 | -8.8 | 92.5
Cc1ccc(/C=N/c2sc3c(c2C(N)=O)CCCC3)o1 | -19.6 | -1.7 | -6.6 | 0.0 | 94.2
NC(=O)CSc1nnc(-c2ccc(S(=O)(=O)N3CCCC3)cc2)n1Cc1ccco1 | 25.7 | 11.1* | 10.8 | -9.1 | 105.7
O=C(NC(=S)Nc1cccc(NC(=O)c2ccccc2Cl)c1)c1cccs1 | 34.0 | -1.9 | 4.2 | 1.8 | 90.4
CCOC(=O)c1cccc(NS(=O)(=O)Cc2ccccc2)c1 | 44.1* | 0.0 | 7.8 | -5.4 | 107.9
CC(=O)Nc1ccc(Nc2nc(Cl)nc(Nc3ccc(NC(C)=O)cc3)n2)cc1 | 6.5 | 13.1* | -16.0 | -3.2 | 101.9
CC(C)(C)C(=O)Nc1ccc(S(=O)(=O)N2CCC(c3nc4ccccc4[nH]3)CC2)cc1 | / | 20.4* | -10.2 | -0.2 | 88.2
CS(=O)(=O)N1CCc2cc(C(=O)Nc3cccc([N+](=O)[O-])c3)ccc21 | 23.0 | 30.8* | 0.9 | -2.2 | 96.4
CCOC(=O)c1cccc(NC(=O)Nc2ccc(OCC)cc2)c1 | -10.7 | 20.2* | -8.8 | -6.2 | 97.4
O=C(Nc1ccc2ccccc2c1)c1cn(-c2ccccc2)nc1-c1cccs1 | -6.7 | 24.7* | -15.5 | -9.6 | 91.3
Fc1ccc(COc2ccc(C(=S)N3CCCC3)cc2)cc1 | 26.4 | 0.1 | 1.9 | -1.5 | 103.6
O=C(Nc1ccc(S(=O)(=O)N2CCCCC2)cc1)c1ccc(Cl)nc1 | / | 24.1* | 7.0 | -6.7 | 88.8
CS(=O)(=O)N(CC(=O)N1CCc2ccccc2C1)c1ccccc1Br | / | 2.2 | 2.3 | -1.4 | 104.3
SMILES | NALP1 inh | GRIN3A LBD mod | UBC13 polyUb | dFosB act | CR mimetic SO
COCc1cc(/C=N\NC(=O)c2ccc(Cl)cc2)ccc1OC | 32.5 | 11.3* | -0.7 | -17.1 | 115.7
CC(C)(C)NC(=S)NNC(=O)[C@H]1C[C@@H]1c1ccccc1 | -0.6 | -1.0 | 0.8 | -5.3 | 106.0
COc1cccc(CN2CC(C(=O)NCc3ccc(C)o3)CCC2=O)c1 (stereo not given) | 4.2 | -0.1 | -2.6 | -6.3 | /
O=C(Nc1ccccc1)N1C(=O)C2(OCCO2)c2ccccc21 | 16.4 | 12.8* | 1.8 | -0.7 | 100.7
O=C(Sc1ccc(Cl)cc1)c1ccccn1 | / | 2.5 | 6.9 | -1.9 | 111.8
CCN(CC)c1ccc2nc3c4ccccc4c(=O)cc-3oc2c1 | 1.3 | 1.2 | -19.5 | / | 107.1
CCc1nc2ccccc2c(C(=O)OCC(=O)N2CC(C)OC(C)C2)c1C (stereo not given) | / | -1.0 | 1.4 | -8.0 | 84.9
COc1ccc(NC(=O)CN(C)C(=O)C(Sc2ccccc2)c2ccccc2)cc1 (stereo not given) | / | -1.6 | 8.5 | -14.9 | 82.5
COc1ccc(CCNC(=O)c2cc(-c3cc(Cl)ccc3O)n[nH]2)cc1OC | -16.1 | 10.4* | 11.2 | -5.4 | 95.6
Cc1ccsc1/C=N/Nc1nc2ccccc2s1 | -9.2 | 23.9* | -6.0 | 8.2 | 90.6
NS(=O)(=O)c1cc(C(=O)OCC(=O)Nc2ccc(N3CCCCC3)cc2)ccc1Cl | -14.1 | -2.4 | 3.9 | -1.8 | 100.8
COc1ccc(/C=N/NC(=O)c2cc(Br)ccc2O)cc1Cn1cc(Cl)cn1 | 12.4 | 20.7* | 4.4 | 2.6 | 106.3
Cc1cc(NC(=O)c2sc(Nc3cccc(C(F)(F)F)c3)nc2N)no1 | 26.9 | 19.9* | 3.6 | 1.5 | 114.9
CCOC(=O)Cc1c(Sc2ccccc2)c2ccccc2n1C | 32.6 | 11.6* | 2.9 | 10.2 | 109.5
CN(Cc1ccn[nH]1)C(=O)C1CCC(=O)N(Cc2cccc(C(F)(F)F)c2)C1 (stereo not given) | 15.4 | 1.8 | -1.1 | -0.5 | 85.2
COc1cc(C(=O)NNC(=O)CNC(=O)C2CCCCC2)ccc1OC(C)C | / | 2.0 | -17.1 | 5.5 | 123.3
CCCn1c(CCNc2nc(-c3ccc(Cl)c([N+](=O)[O-])c3)cs2)nc2cc(Cl)c(Cl)cc21 | 18.5 | 13.4* | -5.7 | -8.0 | 95.5
CCCCCCOC(=O)Nc1ccc(S(=O)(=O)Nc2cccc([N+](=O)[O-])c2)cc1 | -31.8 | 29.6* | -13.0 | -4.8 | 83.2
Cc1ccc(-c2nnc(NC3CCCCC3)c3ccccc23)cc1S(=O)(=O)N1CCN(C)CC1 | 4.8 | -1.3 | 8.0 | -7.6 | 116.4
Cc1ccc(-c2nnc(N(C)C(=O)c3cccnc3)s2)cc1 | 41.2* | -0.4 | -0.5 | -4.7 | 102.7
C=C(C)CNC(=S)NNC(=O)c1ccc(Br)cc1 | 4.2 | 5.0 | -7.7 | 2.8 | 107.9
Oc1c(CN2CCCCC2)cc(Br)c2cccnc12 | 58.4* | -0.5 | -27.1 | -19.3 | 76.9
O=C(Nc1ccc(O)c(-c2nc3ccccc3s2)c1)c1cccs1 | 15.3 | 26.1* | -37.9 | -0.9 | 84.6
CCOC(=O)c1sc(NC(=O)C2CCC2)cc1C | 5.9 | -2.2 | 3.3 | -1.6 | 93.1
S=C(NCc1ccccc1)Nc1ccc(Oc2ccccc2)cc1 | 3.6 | 11.5* | -0.7 | 0.4 | 85.1
Cc1occc1C(=O)N(C)Cc1nc(-c2ccccc2)no1 | 12.7 | -1.3 | 0.4 | -1.7 | 107.8
Cc1ccc(OCC(=O)N/N=C\c2ccc(-c3cccc(C(=O)O)c3)o2)c(C)c1 | 8.2 | 12.3* | -28.4 | -1.5 | 103.9
